An excerpt weighted towards active compounds, which were near 4% of everything screened.
TROY signal inh: TROY signaling inhibition; AID 1347056; Q293 LMP1-TROYcd NF-kB luciferase reporter, 4 h; inhibition, % at 10 µM; 360,000 compounds, 0.98% hits;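 active = compounds whose plate-normalised and pattern-corrected inhibition of the luciferase reporter signal at the single screening dose is 50% or more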
CF NFkB inh: inhibitors of cystic fibrosis induced NF-kB; 360,000 compounds, 0.86% hits; inhibition, % at 5 µM; KKLEB NF-kB-GFP reporter, PAF-induced, GFP fluorescence overnight; AID 588850;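 active = at least 50% inhibition at 5 µM, scaled per plate between neutral and stimulator controls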;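 also: PAF is a Pseudomonas aeruginosa culture filtrate used as stimulus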
Peg3 prom inh: inhibitors of Peg3 promoter | 360,000 compounds, 1.7% hits | HeLa PEG-Prom luciferase reporter, luminescence, overnight | AID 588405 | inhibition, % at 20 µM;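 active = inhibition of at least 50% at 20 µM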
HIF-2a inh: HIF-2a inhibition; 786-0 RCC cells HIF-2a reporter, luciferase luminescence, overnight; inhibition, % at 18.8 µM; 360,000 compounds, 0.72% hits;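 active = inhibition of the luminescence signal of 40% or more relative to plate controls, in a single-dose primary screen at 18.75 µM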
TWEAK Fn14 block: inhibitors of TWEAK-Fn14 interaction signaling | inhibition, % at 10 µM | TWEAK-stimulated Fn14 reporter cells, luciferase luminescence, 8 h | AID 1159606 | 360,000 compounds, 2% hits; in the data active = inhibition above about 50%
KKLEB cytotox: CF airway cell cytotoxicity counter-screen | KKLEB CF airway cells viability, ATPlite luminescence, overnight; active compounds read low; cells stimulated with P. aeruginosa culture filtrate | AID 602141 | activity change (cytotoxicity), % at 5 µM | 360,000 compounds, 0.36% hits;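 active = corrected activity change at or below -50% at 5 µM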
Numbers stand for hits; - = inactive; . = no result given.

SMILES	TROY signal inh	CF NFkB inh	Peg3 prom inh	HIF-2a inh	TWEAK Fn14 block	KKLEB cytotox
O=c1c(-c2ccccc2Cl)coc2c(CN3CCCCC3)c(O)ccc12	-	-	-	-	64.3	-
O=C(Nc1cc(F)ccc1F)C1CCCN(c2ncnc3c2nc2n3CCCCC2)C1 (centres undefined)	-	-	52	-	-	-
CO[C@H]1/C=C/O[C@@]2(C)Oc3c(C)c(O)c4c(O)c(c(C=NN5CCN(C)CC5)c(O)c4c3C2=O)NC(=O)/C(C)=C\C=C\[C@H](C)[C@H](O)[C@@H](C)[C@@H](O)[C@@H](C)[C@H](OC(C)=O)[C@@H]1C	-	55	-	-	-	-
O=[N+]([O-])c1ccc(/C=N/Nc2ccnc3cc(Cl)ccc23)o1	-	-	93	-	-	-
CC1(C(=O)Nc2cnc3ccccc3c2)CCN1CCc1ccccc1 (centres undefined)	-	-	50.9	-	-	-
C[C@H](CO)N1C[C@H](C)[C@@H](CN(C)C(=O)Nc2ccc3c(c2)OCO3)Oc2c(NS(=O)(=O)c3ccccc3)cccc2C1=O	-	-	-	-	-	-
O=[N+]([O-])c1ccc(N=Nc2c(Cl)cc(O)cc2Cl)cc1	-	56	72	-	87	-70
COc1ccc2nc(NC(=O)CSc3nc(SC)ns3)sc2c1	-	-	-	-	53	-
COc1ccc(-c2cn[nH]c2-c2ccc(OCC(=O)NN)cc2O)cc1	-	-	-	-	54	-
Cc1cc(C)nc(SCc2ccc(C(=O)N/N=C/c3ccco3)cc2)n1	-	-	-	-	-	-
O=C(/C=C/c1ccc(O)cc1)c1ccccc1	-	-	-	-	-	-
CCC1CCCCN1C(=O)COc1ccc(F)cc1 (centres undefined)	-	-	-	-	-	-
CCOC(=O)[C@]12CCCC=C1N(CCC1=CCCCC1)C(=O)[C@H](CC(=O)NCCc1ccccc1OC)C2	.	.	.	-	.	.
CCN1C(=O)/C(=C\c2nc3ccccc3c(=O)n2-c2ccccc2)c2ccccc21	-	-	-	-	57.2	-
Cc1cc(NC(=O)Nc2ccc(Cl)cc2)n(C(C)(C)C)n1	-	-	-	-	-	-
C/C(=N\Nc1nc2ccccc2s1)c1ccc(Br)s1	-	-	-	-	51	-
COc1cc2[nH]c(=O)n(CCCCCC(=O)N3CC=C(c4ccccc4)CC3)c(=O)c2cc1OC	-	-	70	-	59	-
CCOC(=O)c1noc(C)c1C(=O)Nc1nc(C)cc(C)n1	-	-	-	-	-	-
CC(=O)N1CCC(C(=O)N2CCN(S(=O)(=O)c3ccc(Cl)s3)CC2)CC1	-	-	-	-	-	-
CCN1CCN(c2ccc(S(=O)(=O)N3CCCCC3)cc2NC(=O)/C=C/c2ccc(F)cc2)CC1	-	-	-	-	-	-
O=C(Oc1cccc(OC(=O)c2ccco2)c1)c1ccco1	-	-	-	-	-	-
CC(C)(C)c1cc(C(=O)N/N=C/c2ccccc2O)n(-c2ccccc2)n1	-	-	50	-	-	-
CC1CCCN(CCCNC(=O)c2ccc3c(c2)N(Cc2ccc(F)cc2)C(=O)c2ccccc2S3=O)C1 (centres undefined)	-	-	-	-	-	-
CC(=O)c1cc(Cl)ccc1OC(=O)c1ccco1	-	-	-	-	-	-
CCn1cc(C(=O)NCc2ccc3c(c2)OCO3)c(=O)c2cc(F)c(N3CCN(C(=O)c4ccco4)CC3)cc21	-	-	51	-	54	-
SMILES	TROY signal inh	CF NFkB inh	Peg3 prom inh	HIF-2a inh	TWEAK Fn14 block	KKLEB cytotox
COc1ccc(-c2cc(=O)oc3c(C)c(O)c(CN(C)C)cc23)cc1	60.4	54.8	-	-	-	-
O=C(C1CC(=O)N(c2ccc3c(c2)OCCO3)C1)N1CCN(c2ccccc2)CC1 (centres undefined)	-	-	-	-	64	-
Cc1ccc(C)c(NC(=O)CCC(=O)N/N=C/c2ccc[nH]2)c1	-	-	-	-	-	-
Cc1ccccc1[C@@]1(C)ON(c2ccccc2C(F)(F)F)C1=O	-	-	79.2	-	-	-
O=C(CCCN1C(=O)C(=Cc2ccc3c(c2)OCO3)SC1=S)Nc1ccc(C(=O)O)c(O)c1	-	-	-	51	-	-
CCCN(CCC)CCCNC(=O)c1cc2cc3ccc(OC)cc3nc2o1	-	-	-	-	-	-
CN(Cc1cccc(F)c1)C(=O)C1CC(=O)N(Cc2ccco2)C1 (centres undefined)	-	-	-	-	-	-
COc1cc(NC(=O)COc2ccc(-n3cnnn3)cc2)c(OC)cc1Cl	-	-	59.0	-	-	-
CCOc1ccc(NC(=O)CN(C)C(=O)c2ccc(N3CCOCC3)c([N+](=O)[O-])c2)cc1OCC	-	-	-	-	-	-
O=C(Nc1ccc(OCc2ccccc2)cc1)c1cccnc1	-	-	-	-	-	-
CCOc1ccc(C(=O)C(CCC(CN(C)C)C(=O)c2ccc(OCC)cc2)CN(C)C)cc1 (centres undefined)	50	96	106	93	102	-100

Screens: PubChem BioAssay, Sanford-Burnham Center for Chemical Genomics
